Screen size: about 310,000 compounds; about 14,000 (4.5%) showed an effect of 50% or more. Effects have a minus sign here. The full list was thinned out, with strong results kept by preference.
Each molecule was assayed against human ether-à-go-go-related gene (hERG) potassium channel (human, UniProt Q12809) (assay: primary screen, population patch clamp on CHO cells stably expressing hERG; higher = less effect of the substance).
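Also: peak tail current of the secondary pulse compared with the same well before compound.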

Sequence of human ether-à-go-go-related gene (hERG) potassium channel (Q12809 whole entry, looked up): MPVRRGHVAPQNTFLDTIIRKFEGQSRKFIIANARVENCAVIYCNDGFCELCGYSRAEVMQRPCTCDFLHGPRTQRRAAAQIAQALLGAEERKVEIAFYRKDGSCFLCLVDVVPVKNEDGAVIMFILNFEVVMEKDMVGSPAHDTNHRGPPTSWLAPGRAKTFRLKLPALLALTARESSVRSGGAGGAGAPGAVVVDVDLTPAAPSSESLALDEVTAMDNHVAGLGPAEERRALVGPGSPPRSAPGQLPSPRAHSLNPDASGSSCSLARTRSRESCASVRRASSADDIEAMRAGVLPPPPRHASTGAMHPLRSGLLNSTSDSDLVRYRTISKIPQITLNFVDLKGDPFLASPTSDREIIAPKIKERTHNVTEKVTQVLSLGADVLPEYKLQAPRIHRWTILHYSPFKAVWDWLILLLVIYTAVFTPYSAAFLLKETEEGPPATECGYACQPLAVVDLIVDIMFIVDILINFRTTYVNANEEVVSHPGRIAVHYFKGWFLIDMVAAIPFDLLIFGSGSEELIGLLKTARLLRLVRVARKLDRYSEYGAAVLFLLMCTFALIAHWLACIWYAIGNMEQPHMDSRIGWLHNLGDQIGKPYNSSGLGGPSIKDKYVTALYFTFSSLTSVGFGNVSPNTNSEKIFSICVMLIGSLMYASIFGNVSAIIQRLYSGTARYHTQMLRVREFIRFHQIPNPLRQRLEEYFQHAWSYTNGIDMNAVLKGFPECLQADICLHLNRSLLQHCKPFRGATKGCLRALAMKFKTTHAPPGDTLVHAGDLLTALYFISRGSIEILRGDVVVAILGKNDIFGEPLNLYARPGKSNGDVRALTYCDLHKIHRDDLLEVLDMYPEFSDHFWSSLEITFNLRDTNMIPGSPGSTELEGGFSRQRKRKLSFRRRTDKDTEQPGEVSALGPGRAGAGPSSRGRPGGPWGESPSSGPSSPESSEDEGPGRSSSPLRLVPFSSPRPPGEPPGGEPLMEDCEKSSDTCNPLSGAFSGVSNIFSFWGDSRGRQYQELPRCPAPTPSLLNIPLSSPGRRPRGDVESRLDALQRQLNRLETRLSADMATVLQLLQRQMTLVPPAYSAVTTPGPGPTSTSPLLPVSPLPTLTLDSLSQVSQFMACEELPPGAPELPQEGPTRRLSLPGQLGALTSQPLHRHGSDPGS

Structure (SMILES)	hERG current change (%, negative = inhibition) at 10uM [%]
CCOc1ccccc1NC(=O)N1CCCC(c2nc(-c3ccc(C)o3)no2)C1 (stereo not drawn)	-52.5
CCOc1ccc(-n2c(SCC(N)=O)nnc2-c2ccco2)cc1	-1.15
CCN(Cc1ccccc1)C(=O)COc1ccccc1	9.21
CCCCn1c(CN2CCN(C)CC2)nc2ccccc21	-67.1
COC(=O)c1ccc(NC(=O)CCc2nnc3ccc(N4CCC5(CC4)OCCO5)nn23)cc1	10.1
CCOc1ccc(C(=O)OC2CC3CCC(C2)N3C)cc1.Cl (stereo not drawn)	-30
COc1cc(CNCCN2CCOCC2)ccc1OCc1cccc(Cl)c1.Cl	-63.2
CN1C2CCC1CC(OC(=O)c1c[nH]c3ccccc13)C2 (stereo not drawn)	-59.1
CCOc1ccc(C)cc1S(=O)(=O)n1ccc(C)n1	4.82
O=C(CSc1nc(-c2ccccc2)cs1)Nc1cccc([N+](=O)[O-])c1	6.45
Cc1ccc(C(=O)N/C(=C\c2ccco2)C(=O)NCCN2CCOCC2)cc1	-23.2
CCn1c(COc2cccc(OC)c2)nnc1SCC(=O)Nc1cccc(OC)c1	-41.1
COc1ccc(CNC(=O)Cn2ncn3cccc3c2=O)cc1	3.12
CC(C)NCCCOc1ccc(Cl)cc1Br.O=C(O)C(=O)O	-54.4
Cc1noc(C)c1COc1cccc(C(=O)OC(C)C(=O)Nc2ccc3c(c2)OCO3)c1 (stereo not drawn)	-61.2
CCc1cccc(C)c1NS(=O)(=O)c1cc(Br)cnc1N	8.34
O=C(Nc1nc2ccccc2[nH]1)c1ccc(Cl)c([N+](=O)[O-])c1	0.857
Cn1c(N)c(C(=O)COC(=O)CSc2ccccc2)c(=O)n(C)c1=O	-33.6
COc1cccc(C(=O)N2CCC(CCC(=O)Nc3cccc(C)c3)CC2)c1	-28.6
CC(=O)c1cn(-c2ccc(Cl)cc2)c(=O)n(Cc2ccc(F)cc2)c1=O	1.04
Cc1cccc(C)c1NC(=O)c1ccc(CN2CCc3ccccc3C2)cc1	4.57
COc1ccc(N2CCN(CCCNC(=O)C3CCCN(S(=O)(=O)c4c(C)n[nH]c4C)C3)CC2)cc1 (stereo not drawn)	8.03
Cc1noc(C)c1COc1ccc(CC(=O)NC2CCCCCC2)cc1	39.5

Structure (SMILES)	hERG current change (%, negative = inhibition) at 10uM [%]
Cc1cc[n+](CC[n+]2ccc(C)cc2)cc1.[Br-]	16.7
C/C(=N\Nc1cccc(C(=O)O)c1)c1cc2ccccc2o1	9.54
Cc1cccc(NC(=O)c2sc3nc4c(c(-c5ccco5)c3c2N)CCC4)c1	-3.19
CSc1ccc(S(=O)(=O)N2CCC(C(=O)Nc3ccccc3C(F)(F)F)CC2)cc1	7.69
Cc1ccccc1OCC(O)Cn1nnc2ccccc21 (stereo not drawn)	5.21
O=C(ONC1=NCCCCC1)c1ccc([N+](=O)[O-])cc1	-5.87
CCOc1ccc(N(CC(=O)NC2CCCCC2)C(=O)CCC(=O)Nc2ccccn2)cc1	-23.3
CCN(CC)CCN(C(=O)CCOc1ccccc1)c1nc2ccc(F)cc2s1.Cl	-8.61
CC1=NOC(=O)/C1=C\c1ccc(-c2cccc(Cl)c2)o1	10.4
CSc1ccccc1OCc1cc(C(=O)N2CCC(Oc3cccnc3)CC2)no1	-37.4
COCC(=O)N1CCC(Oc2ccc(C(=O)NCCCC3CCCC3)cc2)CC1	-71.5
CCN(CC)CCCn1c2c(c(SCC(=O)Nc3nc(C)cs3)nc1=O)CCC2	-42.6
CC(=O)NCCNc1nc2c(-c3cccc(C)c3)nnn2c2ccccc12	12.8
O=C(Nc1cccc(C(F)(F)F)c1)c1cccnc1	-21.3
CCCCCCCCCCCCCCCC[n+]1cccc2ccccc21.[I-]	-71.2
C=CCOc1ccccc1CNCCc1ccc(S(N)(=O)=O)cc1.Cl	-37.2
Cc1ccccc1CC(=O)N(CCN(C)C)CC1CCCN(Cc2ccccc2F)C1 (stereo not drawn)	1.19
Cc1nc(-c2ccccc2)sc1C1(C)CC(c2ccccc2F)=NO1 (stereo not drawn)	1.13
CCOC(=O)CSc1nnc(CNC(=O)c2ccc(OC)cc2OC)n1C	-18.4
Cc1ccc(NC(=O)c2nc[nH]c2C(=O)N2CCc3ccccc3C2)cc1	18.8
CCN(CC)CCNc1cc(C)c(C#N)c2nc3ccccc3n12	-20.6
CCOC(=O)C1(C)NC(c2ccco2)C2C(=O)N(C)C(=O)C21 (stereo not drawn)	13.6
